# Test results taken from PubChem BioAssay (NCI).
# The panel holds about 83,000 compounds, 20% with a hit somewhere; the sample as a whole holds those more often.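 Activity criterion: percent growth below 10, measured after cells in 96-well plates were exposed to a single compound concentration for 48 hours.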 Values without a mark were called inactive. Calls of active or inactive are those of the source.
# Tested on: IGROV1 ovarian
# Assay: NCI-60 one-dose screen, 48 h (100 = growth as untreated, 0 = no growth, -100 = all killed)
# Conditions: 10 µM unless noted
row,Compound,growth
1,CC(C)(C)C(=O)OCOP(=O)(NCc1ccccc1)C1CCCN(O)C1=O (configuration not stated),19.4%
2,CCCc1cc(O)c2c3c(c(=O)oc2c1)CN(C)CC3,32.7%
3,Nc1c(F)cc(-c2nc3cc(F)ccc3[se]2)cc1F,19.5%
4,Clc1ccc(COC(Cn2ccnc2)c2ccc(Cl)cc2Cl)cc1 (configuration not stated),35%
5,Fc1ccc2c(c1)c(-c1nc(-c3c[nH]c4ncccc34)cs1)cn2CCCCN1CCCCC1,-60.5% (active)
6,Oc1c(CCl)cc(Cl)cc1CCl,115%
7,COc1cc([C@@H]2c3cc4c(cc3[C@H](OC(C)=O)[C@H]3COC(=O)[C@H]23)OCO4)cc(OC)c1OC,21.2%
8,CCOC(=S)S[C@H]1C[C@@H]2[C@H](CC[C@]3(C)C(=O)CC[C@@H]23)[C@@]2(C)CCC(=O)C=C12,112%
9,CC1(C)N=C(N)N=C(N)N1c1ccc(CCC(=O)Nc2ccc(S(=O)(=O)F)cc2)c(Cl)c1,-43.3% (active)
10,Cc1c2cc(Cl)c3ccccc3c2c[n+]2ccccc12,19.9%
11,COc1cc(NC(C)CCCNC2CN3CCC2CC3)c2ncccc2c1 (configuration not stated),69.1%
12,COC(=O)[C@@H](C)C[C@H](Cc1ccccc1)NC(=O)c1csc([C@@H](C[C@H](C(C)C)N(C)C(=O)[C@@H](NC(=O)C23CC(NC(C)=O)(C2)C3)C2CC2)OC(C)=O)n1,49.4%
13,CC12CCC3C(CCC4=CC(=O)CCC43CF)C1CCC2=O (configuration not stated),62.4%
14,O=C1OCC2=C1C(c1ccccc1)c1cc3c(cc1N2)OCO3 (configuration not stated),36.4%
15,COc1cc(/C=C\c2cc(OC)c(OC)c(OC)c2)cc(N/C=C\C(=O)c2cc(OC)c(OC)c(OC)c2)c1OC,15.6%
16,Cc1ccc(S(=O)(=O)C(Cl)(Cl)Cl)cc1,99%
17,c1ccc(COc2ccc3[nH]cc(CCN(Cc4ccccc4)Cc4ccccc4)c3c2)cc1,90.7%
18,Clc1ccc(CSC(Cn2ccnc2)c2ccc(Cl)cc2Cl)cc1 (configuration not stated),29.1%

row,Compound,growth
1,CCCCCCCCCCCCCCCCCCOc1ccccc1COP(=O)(O)OOCC[N+](C)(C)C,-74.1% (active)
2,CC12CCC3C(C=CC4=C(N)C(=O)CCC43C)C1CCC2=O (configuration not stated),49.5%
3,CNC(=O)Oc1ccc(N(C)C)cc1C(C)C,109%
4,C=CC[n+]1ccc(-c2cc[n+](CC=C)cc2)cc1,13.6%
5,CCC1CC(O)c2c(O)c3c(c(O)c2C1O)C(=O)c1cccc(O)c1C3=O (configuration not stated) (tested in a mixture with another compound),-53.5% (active)
6,ClC1=C(Cl)C(Cl)(C2(Cl)C(Cl)=C(Cl)C(Cl)=C2Cl)C(Cl)=C1Cl,-33.3% (active)
7,O=c1[nH]cc(N(CCCl)CCCl)c(=O)[nH]1,50.2%
8,Cn1cc(C=O)c2nccnc21,122%
9,CN1CC(=O)N(O)C1(C)c1cccnc1 (configuration not stated),102%
10,CC1=C([Te]c2ccc(O)cc2)C(=O)c2ccccc2C1=O,-27% (active)
11,COC(=O)[C@@H](C)C[C@H](Cc1ccccc1)NC(=O)c1csc([C@@H](C[C@H](C(C)C)N(C)C(=O)[C@@H](NC(=O)[C@H]2CCCCN2C)c2ccc(F)cc2)OC(C)=O)n1,27%
12,C[C@@H]1O[C@@H](O[C@H]2C[C@@H](O)[C@]3(CO)C4C(CC[C@]3(O)C2)[C@@]2(O)CC[C@H](C3=CC(=O)OC3)[C@@]2(C)C[C@H]4O)[C@H](O)[C@H](O)[C@H]1O (some centres not stated),-5.14% (active)
13,CC[C@H](C)[C@H](NC(=O)C12CC(NC(C)=O)(C1)C2)C(=O)N(C)[C@H](C[C@@H](OC(C)=O)c1nc(C(=O)N[C@@H](Cc2ccccc2)C[C@H](C)C(=O)OC)cs1)C(C)C,35.4%
14,CC(=O)/C=C/c1ccc2c(c1)OCO2,118%
15,C[CH2][Sn]([Cl])([Cl])[CH2]C.Oc1ccccc1C=NCCN=Cc1ccccc1O,98.9%
16,CN1CCCCC1C(C)(O)c1ccccc1 (configuration not stated),99.8%
17,COc1ccc2c(c1)c(C1(O)CC(CSC#N)OC1=O)cn2C(=O)c1ccc(Cl)cc1 (configuration not stated),77.2%

# Tested on: OVCAR-3 ovarian
# Assay: as above
# Conditions: 10 µM unless noted
row,Compound,growth
1,CC(C)(C)C(=O)OCOP(=O)(NCc1ccccc1)C1CCCN(O)C1=O (configuration not stated),-6.7% (active)
2,CCCc1cc(O)c2c3c(c(=O)oc2c1)CN(C)CC3,-3.56% (active)
3,Nc1c(F)cc(-c2nc3cc(F)ccc3[se]2)cc1F,71.3%
4,Clc1ccc(COC(Cn2ccnc2)c2ccc(Cl)cc2Cl)cc1 (configuration not stated),40.4%
5,Fc1ccc2c(c1)c(-c1nc(-c3c[nH]c4ncccc34)cs1)cn2CCCCN1CCCCC1,-84.3% (active)
6,COc1ccc2nc(NC(=O)COc3cc(/C=C\c4cc(OC)c(OC)c(OC)c4)ccc3OC)sc2c1,-39% (active)
7,Oc1c(CCl)cc(Cl)cc1CCl,115%
8,COc1cc([C@@H]2c3cc4c(cc3[C@H](OC(C)=O)[C@H]3COC(=O)[C@H]23)OCO4)cc(OC)c1OC,1.52% (active)
9,CCOC(=S)S[C@H]1C[C@@H]2[C@H](CC[C@]3(C)C(=O)CC[C@@H]23)[C@@]2(C)CCC(=O)C=C12,115%
10,CC1(C)N=C(N)N=C(N)N1c1ccc(CCC(=O)Nc2ccc(S(=O)(=O)F)cc2)c(Cl)c1,58.9%
11,Cc1c2cc(Cl)c3ccccc3c2c[n+]2ccccc12,4.55% (active)
12,COc1cc(NC(C)CCCNC2CN3CCC2CC3)c2ncccc2c1 (configuration not stated),11%
13,COC(=O)[C@@H](C)C[C@H](Cc1ccccc1)NC(=O)c1csc([C@@H](C[C@H](C(C)C)N(C)C(=O)[C@@H](NC(=O)C23CC(NC(C)=O)(C2)C3)C2CC2)OC(C)=O)n1,-7.77% (active)
14,CC12CCC3C(CCC4=CC(=O)CCC43CF)C1CCC2=O (configuration not stated),119%
15,O=C1OCC2=C1C(c1ccccc1)c1cc3c(cc1N2)OCO3 (configuration not stated),-46% (active)
16,COc1cc(/C=C\c2cc(OC)c(OC)c(OC)c2)cc(N/C=C\C(=O)c2cc(OC)c(OC)c(OC)c2)c1OC,9.78% (active)
17,Cc1ccc(S(=O)(=O)C(Cl)(Cl)Cl)cc1,110%
18,c1ccc(COc2ccc3[nH]cc(CCN(Cc4ccccc4)Cc4ccccc4)c3c2)cc1,96.7%
19,CCOC(=O)c1c(C)n(Cc2ccccc2)c2cc(CN(C)C)c(O)cc12,79.4%

row,Compound,growth
1,Clc1ccc(CSC(Cn2ccnc2)c2ccc(Cl)cc2Cl)cc1 (configuration not stated),38.8%
2,CCCCCCCCCCCCCCCCCCOc1ccccc1COP(=O)(O)OOCC[N+](C)(C)C,-29.2% (active)
3,CC12CCC3C(C=CC4=C(N)C(=O)CCC43C)C1CCC2=O (configuration not stated),64.6%
4,CNC(=O)Oc1ccc(N(C)C)cc1C(C)C,97.7%
5,C=CC[n+]1ccc(-c2cc[n+](CC=C)cc2)cc1,40.7%
6,CCC1CC(O)c2c(O)c3c(c(O)c2C1O)C(=O)c1cccc(O)c1C3=O (configuration not stated) (tested in a mixture with another compound),-12% (active)
7,ClC1=C(Cl)C(Cl)(C2(Cl)C(Cl)=C(Cl)C(Cl)=C2Cl)C(Cl)=C1Cl,-77.4% (active)
8,O=c1[nH]cc(N(CCCl)CCCl)c(=O)[nH]1,98.5%
9,Cn1cc(C=O)c2nccnc21,125%
10,CN1CC(=O)N(O)C1(C)c1cccnc1 (configuration not stated),107%
11,CC1=C([Te]c2ccc(O)cc2)C(=O)c2ccccc2C1=O,-63.7% (active)
12,COC(=O)[C@@H](C)C[C@H](Cc1ccccc1)NC(=O)c1csc([C@@H](C[C@H](C(C)C)N(C)C(=O)[C@@H](NC(=O)[C@H]2CCCCN2C)c2ccc(F)cc2)OC(C)=O)n1,-17% (active)
13,C[C@@H]1O[C@@H](O[C@H]2C[C@@H](O)[C@]3(CO)C4C(CC[C@]3(O)C2)[C@@]2(O)CC[C@H](C3=CC(=O)OC3)[C@@]2(C)C[C@H]4O)[C@H](O)[C@H](O)[C@H]1O (some centres not stated),-96.2% (active)
14,CC[C@H](C)[C@H](NC(=O)C12CC(NC(C)=O)(C1)C2)C(=O)N(C)[C@H](C[C@@H](OC(C)=O)c1nc(C(=O)N[C@@H](Cc2ccccc2)C[C@H](C)C(=O)OC)cs1)C(C)C,-42.3% (active)
15,CC(=O)/C=C/c1ccc2c(c1)OCO2,109%
16,C[CH2][Sn]([Cl])([Cl])[CH2]C.Oc1ccccc1C=NCCN=Cc1ccccc1O,103%
17,CN1CCCCC1C(C)(O)c1ccccc1 (configuration not stated),111%
18,COc1ccc2c(c1)c(C1(O)CC(CSC#N)OC1=O)cn2C(=O)c1ccc(Cl)cc1 (configuration not stated),108%
